Source: PubChem BioAssay (Tox21)
Inconclusive results are not listed. Activity calls are given as the source filed them. Unless noted, calls come from the whole dose curve; as a rule, active = well fitted curve in the direction sought with a large enough effect in the repeat runs; inconclusive = weak or mixed curves; inactive = no such curve, though single readings can be large; an effect the other way counts as inactive or inconclusive.

Legend:
[1] = qHTS assay to identify small molecule antagonists of the retinoid acid receptor (RAR) signaling pathway - cell viability counter screen (AID 1159551); note: nearly all actives have a fitted effect of over 35% in size
Summary of the method: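 Following overnight attachment, C3RL4 reporter cells received DMSO-dissolved compounds and then retinol (1 uM final). Six hours later at 37 C, ATP content was measured by CellTiter-Glo luminescence.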

[2] = qHTS assay to identify small molecule antagonists of the retinoic acid receptor (RAR) signaling pathway (AID 1159552; note: nearly all actives have a fitted effect of over 50% in size)
Summary of the method: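 Using a RARE-driven luciferase construct in C3RL4 cells, retinol at 1 uM final provided the agonist stimulus while compounds were co-applied. After 6 hours at 37 C, luminescence was recorded to flag inhibitors of retinol signaling.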

[3] = qHTS assay to identify small molecule agonists of the retinoic acid receptor (RAR) signaling pathway (AID 1159553); note: potency is the fitted concentration of half-maximal effect
Summary of the method: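 Cell line C3RL4, RARE luciferase reporter. Treatment: compounds in DMSO, 6 hr, 37 C, 5% CO2, after overnight plating. Detection: luminescence, 30 min RT after reagent.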

[4] = qHTS assay to identify small molecule antagonists of the estrogen related receptor (ERR) signaling pathway from Tox21 library - cell viability counter screen (AID 1224834); note: nearly all actives have a fitted effect of over 30% in size
Summary of the method: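 Viability readout (CellTiter-Fluor fluorescence, 30 min at 37 C) multiplexed with the ERR assay; cells treated 17.5 h at 37 C with compounds delivered in DMSO.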

[5] = qHTS assay to identify small molecule agonists of the constitutive androstane receptor (CAR) signaling pathway - cell viability counter screen (AID 1224836); note: nearly all actives have a fitted effect of over 45% in size
Summary of the method: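 Multiplexed viability check: HepG2-CYP2B6-hCAR cells, 15-point compound dosing, 0.75 uM PK11195 final, 23 h at 37 C, CellTiter-Fluor fluorescence.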

[6] = qHTS assay to identify small molecule antagonists of the constitutive androstane receptor (CAR) signaling pathway - cell viability counter screen (AID 1224837); note: nearly all actives have a fitted effect of over 45% in size
Summary of the method: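 Fluorescence from CellTiter-Fluor served as the viability signal. Human hepatoma HepG2 cells stably bearing hCAR and CYP2B6-2.2kb received compound plus CITCO (50 nM final) for 23 hr.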

[7] = biological target: Nuclear receptor subfamily 1 group I member 3 (Homo sapiens) (UniProt Q14994); test: qHTS assay to identify small molecule antagonists of the constitutive androstane receptor (CAR) signaling pathway (AID 1224838);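 note: HepG2 cells stably expressing hCAR with CYP2B6 luciferase reporter stimulated by CITCO; nearly all actives have a fitted effect of over 40% in size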
Nuclear receptor subfamily 1 group I member 3 (Homo sapiens), sequence (Q14994 whole entry, looked up): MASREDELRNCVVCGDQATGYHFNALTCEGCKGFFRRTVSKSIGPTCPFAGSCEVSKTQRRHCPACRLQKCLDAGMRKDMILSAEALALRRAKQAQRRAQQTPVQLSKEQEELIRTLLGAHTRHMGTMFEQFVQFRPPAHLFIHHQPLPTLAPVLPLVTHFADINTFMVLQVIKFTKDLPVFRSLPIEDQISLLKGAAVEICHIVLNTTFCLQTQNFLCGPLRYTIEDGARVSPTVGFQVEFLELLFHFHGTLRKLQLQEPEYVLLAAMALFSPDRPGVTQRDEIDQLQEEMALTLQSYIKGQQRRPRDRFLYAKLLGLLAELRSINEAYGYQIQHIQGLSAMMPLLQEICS
Summary of the method: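 Quantitative HTS in double-stable HepG2-CYP2B6-hCAR cells. After 4 h plating, cells get compound (15 concentrations) and CITCO at 50 nM final, incubate 24 h at 37 C, then ONE-Glo luminescence is read.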

[8] = qHTS assay to identify small molecule antagonists of the estrogen related receptor signaling pathway with the pleiotropic PPARgamma coactivator (PGC) from Tox21 10K library - cell viability counter screen (AID 1224840; active = well fitted cell-killing curve with a large enough effect in the repeat runs, not every such curve was filed as active; note: nearly all actives have a fitted effect of over 40% in size)
Summary of the method: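 Compounds in DMSO, alongside positive and negative controls, were pinned onto PGC/ERR cells (2,000 per well). Exposure lasted 17.5 hours at 37 C, followed by a 30-minute CellTiter-Fluor incubation and fluorescence reading.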

[9] = qHTS assay to identify small molecule antagonists of the estrogen related receptor signaling pathway with the pleiotropic PPARgamma coactivator (PGC) from Tox21 10K library (AID 1224841; call rule not given here; note: actives are mostly falling curves and most rising ones were filed inactive; nearly all actives have a fitted effect of over 50% in size)
Summary of the method: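 Compound exposure ran 18 hours at 37 C in PGC/ERR cells (2,000/well) that had first rested 6 hours in a 37 C/5% CO2 incubator. Luciferase activity was then detected with One-Glo after a 30-minute room-temperature step.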

[10] = qHTS assay to identify small molecule agonists of the estrogen related receptor signaling pathway with the pleiotropic PPARgamma coactivator (PGC) from Tox21 10K library (AID 1224842); note: nearly all actives have a fitted effect of over 15% in size; note: potency is the fitted concentration of half-maximal effect
Summary of the method: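 PGC/ERR reporter cell line, 2,000 cells per well, incubated 6 h at 37 C before 23 nL compound in DMSO was added. After 18 h at 37 C, One-Glo luminescence read following 30 min at room temperature.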

[11] = qHTS assay to identify small molecule agonists of the hypoxia (HIF-1) signaling pathway - cell viability counter screen (AID 1224844; calls by dose curve; note: nearly all actives have a fitted effect of over 50% in size)
Summary of the method: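 Luminescent ATP content (CellTiter-Glo, 30 min, room temperature) served as the viability measure in HRE-bla ME-180 cells exposed to compounds for 17 hrs in low-serum medium (0.5% dialyzed FBS).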

[12] = qHTS assay to identify small molecule agonists of H2AX (AID 1224845; active = well fitted activation curve with a large enough effect in the signal ratio in the repeat runs, not every such curve was filed as active; the % refers to the signal ratio)
Summary of the method: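 Wild-type CHO-K1 cells, plated overnight, exposed 3hr at 37C to 15 concentrations (0.76% DMSO final). Lysed, then HTRF anti-pH2AX (S139) cryptate and anti-H2AX-d2 antibodies, 24 hr room temperature; 665/620 nm emission read.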

[13] = qHTS assay to identify small molecule antagonists of the estrogen related receptor (ERR) signaling pathway from Tox21 library (AID 1224848); note: nearly all actives have a fitted effect of over 50% in size
Summary of the method: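 Luminescent reporter read-out (ONE-Glo) from NTP's ERR cell line after 18 h treatment at 37 C with DMSO-dissolved Tox21 compounds; cells pre-plated 6 h beforehand at 2,000 per well.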

[14] = qHTS assay to identify small molecule agonists of the estrogen related receptor (ERR) signaling pathway from Tox21 library (AID 1224849; calls by dose curve; note: nearly all actives have a fitted effect of over 15% in size); conditions: ERR reporter cell line, ONE-Glo luciferase, 18 h; at 92.4 µM (top of the series) unless noted
Summary of the method: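 We plated ERR reporter cells, waited 6 h, added compounds in DMSO by pin tool and incubated them 18 h at 37 C. ONE-Glo was then added and luminescence read after 30 min.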

[15] = qHTS RealTime-Glo MT Cell Viability Assay in HepG2 cells - 24 hour (AID 1224867); note: nearly all actives have a fitted effect of over 50% in size
Summary of the method: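 Tox21 10K library screened in qHTS format on HepG2 cells carrying RealTime-Glo reagents. Compounds were added after a 5 h preincubation, and the luminescent signal from continuous culture was measured repeatedly during 40 h treatment.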

[16] = biological target: Thyrotropin receptor (Homo sapiens) (UniProt P16473); test: qHTS assay to identify small molecule agonists of the thyroid stimulating hormone receptor (TSHR) signaling pathway (AID 1224843; calls by dose curve; note: nearly all actives have a fitted effect of over 45% in size)
Thyrotropin receptor (Homo sapiens), sequence (P16473 whole entry, looked up): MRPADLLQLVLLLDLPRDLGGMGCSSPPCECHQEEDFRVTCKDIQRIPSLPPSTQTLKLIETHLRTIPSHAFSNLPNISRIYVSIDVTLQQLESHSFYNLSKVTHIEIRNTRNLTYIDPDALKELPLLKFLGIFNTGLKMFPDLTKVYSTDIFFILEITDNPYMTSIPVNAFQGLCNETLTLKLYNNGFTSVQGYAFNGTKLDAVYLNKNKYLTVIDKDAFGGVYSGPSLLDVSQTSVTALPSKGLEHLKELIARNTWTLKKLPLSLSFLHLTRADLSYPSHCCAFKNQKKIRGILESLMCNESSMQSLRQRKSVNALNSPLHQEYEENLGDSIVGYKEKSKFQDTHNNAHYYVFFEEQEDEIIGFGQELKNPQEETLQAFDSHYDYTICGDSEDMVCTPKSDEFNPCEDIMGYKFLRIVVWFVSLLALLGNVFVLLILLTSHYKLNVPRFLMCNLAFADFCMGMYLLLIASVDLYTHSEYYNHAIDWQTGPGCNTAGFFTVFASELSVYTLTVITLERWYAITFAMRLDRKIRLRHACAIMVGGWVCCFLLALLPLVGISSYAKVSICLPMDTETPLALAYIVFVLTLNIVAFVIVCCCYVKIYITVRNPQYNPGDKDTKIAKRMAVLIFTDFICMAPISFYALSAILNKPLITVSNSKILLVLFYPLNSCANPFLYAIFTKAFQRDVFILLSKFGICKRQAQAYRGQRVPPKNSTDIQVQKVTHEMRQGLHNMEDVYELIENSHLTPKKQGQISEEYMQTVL
Summary of the method: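 Steps: seed 800 TSHR-HEK293 cells per well; add test compound and hold 30 min at ambient temperature; dispense cAMP-d2 then anti-cAMP cryptate; incubate 1 h at ambient; measure fluorescence intensity.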

[17] = qHTS assay to identify small molecule agonists of the hypoxia (HIF-1) signaling pathway (AID 1224846; active = well fitted activation curve with a large enough effect in the signal ratio in the repeat runs, not every such curve was filed as active; the % refers to the signal ratio)
Summary of the method: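 Measured by blue/green FRET after loading CCF4-AM: beta-lactamase expressed from a hypoxia response element in ME-180 cells. Test agents were delivered in DMSO and left 17 hrs; cells had been plated 5 hrs earlier in low-serum (0.5% dialyzed FBS) medium.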

[18] = qHTS assay to identify small molecule agonists of H2AX - cell viability counter screen (AID 1224847; calls by dose curve; note: top concentration of the series differs between compounds; nearly all actives have a fitted effect of over 30% in size)
Summary of the method: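 After overnight plating of 1000 CHO-K1 cells per well, a 15-concentration compound series was applied for 3 hr at 37C. Luminescence from CellTiter-Glo, read following 30 min at room temperature, reflected cell viability.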

[19] = biological target: Nuclear receptor subfamily 1 group I member 3 (Homo sapiens) (UniProt Q14994); test: qHTS assay to identify small molecule agonists of the constitutive androstane receptor (CAR) signaling pathway (AID 1224839); note: nearly all actives have a fitted effect of over 15% in size; note: potency is the fitted concentration of half-maximal effect;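 for activation: HepG2 cells stably carrying human CAR and a CYP2B6 luciferase reporter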
Summary of the method: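 Using human hepatoma HepG2 cells engineered with hCAR and a CYP2B6-2.2kb reporter, 15-concentration compound series were incubated 24 h alongside PK11195 at 0.75 uM final, with luminescence quantified afterwards.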
% is set by controls: 0 for no effect and ±100 for the full control effect.

Nc1nc(Cl)cc(Cl)n1
inactive: outcome [1] | outcome [2] | Potency [3] | outcome [4] | outcome [5] | outcome [6] | outcome [7] | outcome [8] | Potency [9] | Potency [10] | outcome [11] | outcome [12] | outcome [13] | activity change, positive = activation [14] -1.17% | outcome [15]

CCC(C)(C)C
inactive: outcome [1] | outcome [2] | Potency [3] | outcome [4] | outcome [5] | outcome [6] | outcome [8] | Potency [9] | Potency [10] | Potency [16] | outcome [11] | outcome [12] | outcome [17] | outcome [18] | outcome [13] | activity change, positive = activation [14] -3.65% | outcome [15]

C/C(=N\O)c1ccc(OCC(=O)N2CCCCC2)cc1
active: Potency [3] 3.76 µM | Potency [19] 4.22 µM
inactive: outcome [1] | outcome [2] | outcome [4] | outcome [5] | outcome [6] | outcome [7] | outcome [8] | Potency [16] | outcome [11] | outcome [12] | outcome [17] | outcome [18] | outcome [15]

CC(O)C(CO)C(C)O (configuration not stated)
inactive: outcome [1] | outcome [2] | Potency [3] | outcome [4] | outcome [5] | outcome [6] | outcome [8] | Potency [16] | outcome [11] | outcome [12] | outcome [17] | outcome [18] | outcome [15]

Cc1cc(O)c(Cl)cc1C
inactive: outcome [1] | outcome [2] | Potency [3] | outcome [4] | outcome [5] | outcome [7] | Potency [19] | outcome [8] | Potency [16] | outcome [11] | outcome [12] | outcome [18] | outcome [15]

CCN1CCN(C(=O)N[C@@H](C(=O)N[C@@H]2C(=O)N3[C@@H]2SC(C)(C)[C@H]3C(=O)O)c2ccccc2)C(=O)C1=O
inactive: outcome [1] | outcome [2] | Potency [3] | outcome [4] | outcome [5] | outcome [6] | outcome [8] | Potency [9] | Potency [10] | Potency [16] | outcome [12] | outcome [18] | outcome [13] | activity change, positive = activation [14] 8.89% [at 42.5 µM] | outcome [15]

CCOc1ccccc1OCCN[C@H](C)Cc1ccc(OC)c(S(N)(=O)=O)c1
inactive: outcome [1] | outcome [2] | Potency [3] | outcome [4] | outcome [5] | outcome [6] | outcome [7] | Potency [19] | outcome [8] | Potency [16] | outcome [11] | outcome [12] | outcome [17] | outcome [18] | outcome [15]

O=CN1CCCCC1
inactive: outcome [1] | outcome [2] | Potency [3] | outcome [4] | outcome [6] | outcome [7] | Potency [19] | outcome [8] | Potency [16] | outcome [12] | outcome [18] | outcome [15]

CC(O)CCCCn1c(=O)c2c(ncn2C)n(C)c1=O (configuration not stated)
inactive: outcome [1] | outcome [2] | Potency [3] | outcome [4] | outcome [5] | outcome [6] | outcome [7] | Potency [19] | outcome [8] | Potency [16] | outcome [11] | outcome [12] | outcome [17] | outcome [18] | outcome [15]

CCCC(=O)CC
inactive: outcome [1] | outcome [2] | Potency [3] | outcome [4] | outcome [6] | outcome [7] | Potency [19] | outcome [8] | Potency [16] | outcome [11] | outcome [12] | outcome [17] | outcome [18] | outcome [15]

N=C(N)N1CCc2ccccc2C1
inactive: activity change, negative = cytotoxicity [1] -0.951% [at 8.39 µM] | activity, negative = inhibition [2] -2.43% [at 8.39 µM] | activation [3] -0.224% [at 8.36 µM] | viability change, negative = cytotoxic [4] 2.84% [at 8.39 µM] | viability change, negative = cytotoxic [8] -0.866% [at 8.39 µM] | activation [10] 0.335% [at 8.39 µM] | activation [16] -1.09% [at 8.39 µM] | activity change, negative = cytotoxicity [11] 5.71% [at 6.97 µM] | activation (H2AX phosphorylation) [12] 0.461% [at 14 µM] | activity change, negative = cytotoxicity [18] 1.46% [at 14 µM] | activity, negative = inhibition [13] 3.19% [at 8.39 µM] | activity change, positive = activation [14] 1.78% [at 8.39 µM] | activity change, negative = cytotoxicity [15] -0.623% [at 6.97 µM]

N=C(N)S(=O)O
inactive: outcome [1] | outcome [2] | Potency [3] | outcome [4] | outcome [5] | outcome [6] | outcome [8] | Potency [9] | Potency [10] | Potency [16] | outcome [11] | outcome [12] | outcome [17] | outcome [18] | outcome [13] | activity change, positive = activation [14] 2.21% | outcome [15]

O=C(O)P(=O)(O)O
inactive: outcome [1] | outcome [2] | Potency [3] | outcome [4] | outcome [5] | outcome [6] | outcome [7] | Potency [19] | outcome [8] | Potency [16] | outcome [11] | outcome [12] | outcome [15]

CC(C)(O)CCCC1=CCC(C=O)CC1 (configuration not stated)
inactive: outcome [1] | outcome [2] | Potency [3] | outcome [4] | outcome [5] | outcome [6] | outcome [7] | Potency [19] | outcome [8] | Potency [16] | outcome [11] | outcome [12] | outcome [17] | outcome [18] | outcome [15]

COc1ccc2cc(CCC(C)=O)ccc2c1
active: Potency [3] 3.35 µM | Potency [10] 13.3 µM | activity change, positive = activation [14] 114% [at 42.5 µM]
inactive: outcome [1] | outcome [2] | outcome [4] | outcome [5] | outcome [8] | Potency [9] | Potency [16] | outcome [11] | outcome [12] | outcome [18] | outcome [13] | outcome [15]

Cc1ccc(O)c([N+](=O)[O-])c1
inactive: outcome [1] | outcome [2] | Potency [3] | outcome [4] | outcome [5] | outcome [6] | outcome [7] | Potency [19] | outcome [8] | Potency [9] | Potency [10] | outcome [11] | outcome [17] | outcome [18] | activity change, positive = activation [14] -16.2% | outcome [15]

CSC(=O)c1cccc2nnsc12
inactive: outcome [1] | outcome [2] | Potency [3] | outcome [4] | outcome [5] | outcome [6] | outcome [7] | Potency [19] | outcome [8] | Potency [16] | outcome [12] | outcome [17] | outcome [18] | outcome [15]
